# Test results reported in PubChem BioAssay (NCI).
# Compounds without any hit were thinned out: in the full panel of roughly 83,000, 20% have a hit.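 Interpretation: 100, growth as untreated; towards 0, rising growth inhibition; 0, no net growth; 0 to -100, cell death. Compounds scoring below 10 were considered active.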 The source made the active and inactive calls.
# Test system: HL-60(TB) leukemia
# Assay: NCI-60 one-dose screen, 48 h (100 = growth as untreated, 0 = no growth, -100 = all killed)
# Conditions: 10 µM unless noted
row,Compound,growth
1,COc1cccc(-c2nc3sccn3c2-c2ccnc(NCCNS(=O)(=O)c3ccc(C(F)(F)F)cc3)c2)c1,14.9% (inactive)
2,CN1Cc2c(cc(CN3CCCCC3)n2C)C(c2ccc(Br)cc2)C1 (centres undefined),83.8% (inactive)
3,COc1c(-c2c3sc(=O)[nH]c3nc3c2c(=O)[nH]n3C(C)C)cc2c(c1OC)OCO2,93.8% (inactive)
4,O=C(O)COc1ccc(-c2cssc2=S)cc1,101% (inactive)
5,CCCCOc1nc2ccc(Cl)cc2cc1/C=C/C(=O)/C=C/c1ccc(OC)cc1,89.5% (inactive)
6,COc1ccc2[nH]c(-c3ccccc3)c(C=C(C#N)C#N)c2c1,-49.1% (active)
7,Cc1ccc2c(NCCCN(C)C)c3c(C)nn(C)c3nc2c1,32.4% (inactive)
8,CCC(=O)Oc1c(C)cc(O)c2ccccc12,68.8% (inactive)
9,CCN(CC)P(=O)(N(CC)CC)N(CCCSC/C=C(\C)CC/C=C(\C)CCC=C(C)C)CCCN1CCN(C)CC1,83.3% (inactive)
10,Brc1ccccc1Cn1c(-c2cncs2)nc2ccccc21,79.1% (inactive)
11,O=C(O)COc1c(Cl)cc([N+](=O)[O-])cc1Cl,87.1% (inactive)
12,OCCCc1n(Cc2ccc3ccccc3c2)c2ccccc2[n+]1Cc1ccc2ccccc2c1,-43.5% (active)
13,CC1(C)C(=O)/C(=C\c2ccco2)C[C@]2(C)[C@H]3CC=C4[C@@H]5C[C@](C)(C(=O)O)CC[C@]5(C)CC[C@@]4(C)[C@]3(C)CC[C@@H]12,-21.1% [100 µM] (active)
14,COC(=O)c1nc(-c2ccccc2)oc1S(=O)(=O)Cc1ccccc1,16.8% (inactive)
15,O=c1[nH]c2ccc(Cl)cc2c2ccccc12,130% (inactive)
16,C=CC(=O)NCc1cccc(Nc2ncc(Br)c(NCCCNC(=O)C3CCC3)n2)c1,-50% (active)
17,S=C=Nc1ccc(N2CCOCC2)cc1,103% (inactive)
18,CSc1ccc2c3c(n(CCCn4ccnc4)c(=O)c2c1)-c1ccccc1C3=O,15.5% (inactive)
19,N#Cc1c(N2CCOCC2)nc2sc3cc(Cl)ccc3n2c1=N,107% (inactive)
20,Cc1ccc(C(=O)NC2c3ccccc3Oc3ccccc32)cc1,-3.42% (active)

row,Compound,growth
1,C=C1C(=O)O[C@H]2[C@H]1CC/C(COC(=O)CSCSCC(=O)OC/C1=C/CC[C@@]3(C)O[C@H]3[C@H]3OC(=O)C(=C)[C@@H]3CC1)=C\CC[C@@]1(C)O[C@@H]21,-53.9% (active)
2,COCCCNS(=O)(=O)c1ncnc2nc[nH]c12,82.2% (inactive)
3,NC(=NCCCOc1ccc(F)cc1)Nc1ccc(I)cc1,72.6% (inactive)
4,O=C1/C(=C\c2cccc(OCCCCCOc3ccc(Cl)cc3)c2)N=C2SCCCN12,36% (inactive)
5,N#Cc1nc(-c2ccccc2)oc1S(=O)(=O)N1CCN(c2ccccc2)CC1,75.6% (inactive)
6,Fc1ccc(NC(c2ccc(F)cc2)C2CCN(CCCCc3ccccc3)CC2)cc1 (centres undefined),10.8% (inactive)
7,Cc1cc(C)c(C#N)c(SCC(=O)c2sc3c(C#N)c(C)cc(C)[n+]3c2[O-])n1,-39.3% (active)
8,COC1OCC(O)C(O)C1O (centres undefined),102% (inactive)
9,CC(=O)OC1Oc2ccccc2-c2oc(=O)c(-c3cc4ccc(N(C)C)cc4oc3=O)cc21 (centres undefined),-9.4% (active)
10,CN1CCN(c2ccc3nc(-c4[nH]ncc4Nc4ncnc5c4OCCCN5)[nH]c3c2)CC1,-28.7% (active)
11,NC(N)=Nc1cc2ccccc2c2ccccc12,46.4% (inactive)
12,CC1=NOCC(=O)N1,104% (inactive)
13,COc1cccc(-c2nn(-c3ccccc3)cc2-c2ccnc(NCCCNS(=O)(=O)c3ccc(C(F)(F)F)cc3)c2)c1,12.4% (inactive)
14,C#CCOc1c(OC)cc(C(=O)/C(C)=C/c2cccc(N=[N+]=[N-])c2)cc1OC,1.17% (active)
15,Cc1nc2c(ccc3ccccc32)s1,84.2% (inactive)
16,COc1cc(-c2nn(-c3ccc(NC(=O)NCCNS(=O)(=O)c4ccc(F)cc4)cc3)cc2-c2ccncc2)ccc1Cl,-9.47% (active)
17,CCN(CCCCCCCCCCN1CC(=O)N(CCCCCCCCCCN(CC)Cc2ccccc2OC)CC1=O)Cc1ccccc1OC,-67.9% (active)
18,COc1ccc2c(c1)c(-c1nn3cc(-c4cccs4)nc3s1)cn2C,82.7% (inactive)
19,COc1c(C(NC(=O)c2ccccc2)c2sccc2C)cc(Cl)c2cccnc12 (centres undefined),96.1% (inactive)
